The results in this text go back to PubChem BioAssay (NCATS).

The structures appear in SMILES notation. Records with an inconclusive call do not appear. Active and inactive are the calls of the source. Calls come from the whole dose curve; as a rule, active = well fitted inhibition curve with a large enough effect; inconclusive = small, poorly fitted or top-dose-only effect; inactive = flat fitted curve, though single readings scatter.
% is set by controls: 0 for no effect and ±100 for the full control effect; potency is the fitted concentration of half-maximal effect.

Chain of Ubiquitin carboxyl-terminal hydrolase 1 (Homo sapiens) (O94782 whole entry, looked up): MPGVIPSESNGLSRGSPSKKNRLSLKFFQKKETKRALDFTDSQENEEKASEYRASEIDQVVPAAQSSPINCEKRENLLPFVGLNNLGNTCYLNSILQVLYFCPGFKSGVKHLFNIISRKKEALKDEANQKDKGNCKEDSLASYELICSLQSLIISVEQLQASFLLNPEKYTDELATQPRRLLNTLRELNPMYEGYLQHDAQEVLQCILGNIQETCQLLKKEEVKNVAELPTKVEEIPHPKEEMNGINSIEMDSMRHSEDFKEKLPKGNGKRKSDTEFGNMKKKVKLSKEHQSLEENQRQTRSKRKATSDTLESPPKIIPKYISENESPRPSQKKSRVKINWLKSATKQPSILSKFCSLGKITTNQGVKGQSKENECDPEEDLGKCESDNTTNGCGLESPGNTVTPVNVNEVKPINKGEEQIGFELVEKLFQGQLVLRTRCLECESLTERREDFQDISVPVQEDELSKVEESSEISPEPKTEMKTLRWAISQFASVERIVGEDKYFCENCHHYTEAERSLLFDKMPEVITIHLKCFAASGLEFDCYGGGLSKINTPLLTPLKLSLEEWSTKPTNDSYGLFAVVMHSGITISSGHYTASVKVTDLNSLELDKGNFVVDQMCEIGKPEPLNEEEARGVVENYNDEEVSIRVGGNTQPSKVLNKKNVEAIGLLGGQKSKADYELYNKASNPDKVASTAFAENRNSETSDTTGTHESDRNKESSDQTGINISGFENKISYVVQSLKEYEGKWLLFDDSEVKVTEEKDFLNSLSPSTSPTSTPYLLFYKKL

The target of the test is Ubiquitin carboxyl-terminal hydrolase 1 (Homo sapiens) (UniProt O94782). Briefly: Inhibitors of USP1/UAF1: Pilot qHTS (AID 504865).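 For activity change, negative = inhibition: rhodamine fluorescence freed from ubiquitin-rhodamine substrate followed over time; top concentration of the series differs between compounds.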 Note: nearly all actives have a fitted effect of over 35% in size. To be noted: purified USP1/UAF1, Ub-rhodamine cleavage fluorescence; series mostly up to 114 µM; activity change, negative = inhibition: at the top concentration. The method, boiled down:
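Kinetic fluorescence assay: 1nM USP1/UAF1, 15 min compound preincubation, then 150nM Ub-Rho; 480/540 nm.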
(In general: Quantitative high-throughput screening tests each substance at several concentrations.)
With `COC1=CC=C2[C@H]3Cc4ccc(OC)c5c4[C@@]2(CCN3C)[C@H]1O5`, the “activity change, negative = inhibition” value was -13% [at 54.9 µM] (inactive). The same measure, in the same setting: the value for `CCC1(c2ccccc2)C(=O)NC(=O)NC1=O` was -3.56% (inactive); that for `COc1ccc2c3c1O[C@H]1C(=O)CC[C@H]4[C@@H](C2)N(C)CC[C@]314` was -8.03% (inactive); that for `N#CC1(N2CCCCC2)CCCCC1` was -4.63% (inactive). Still for that read-out and setting: the value for `CNC(=O)Oc1ccccc1C(=O)Nc1ccccc1` was -7.71% (inactive); that for `Cc1cc(C)cc(C(=O)OC2C[C@H]3CC[C@@H](C2)N3C)c1` (stereo not given in full) was -8.03% (inactive). On the same count and under the same terms, the value for `C[C@]12CCC(=O)C[C@@H]1CC[C@@H]1[C@@H]2CC[C@]2(C)[C@@H](O)CC[C@@H]12` was -8.29% (inactive); that for `CCC1(CC)C(=O)NC(=O)N(C)C1=O` was -0.485% (inactive); that for `CCOc1ccc2c3c1O[C@H]1[C@@H](O)C=C[C@H]4[C@@H](C2)N(C)CC[C@@]341` was -8.08% (inactive). Take `O=S(=O)(O)c1cc(O)ccc1O`: the “activity change, negative = inhibition” value is 1.05% [at 54.9 µM] (inactive). The same measure, in the same setting: the value for `CCCC(C)C1(CC)C(=O)NC(=O)NC1=O` (stereo not given) was -0.514% (inactive). For `CC(=O)O[C@H]1CC[C@H]2[C@@H]3CCC4=CC(=O)CCC4=C3C=C[C@]12C`, the “activity change, negative = inhibition” value is -19.2% (inactive). On the same count and under the same terms, the figure for `C=CCN1CC[C@]23c4c5ccc(O)c4O[C@H]2[C@@H](O)C=C[C@H]3[C@H]1C5` is -6.13% (inactive); for `CCCC(C)(COC(N)=O)COC(=O)NC1CC1` (stereo not given) it is -12% (inactive); for `CCC(=O)O[C@@](Cc1ccccc1)(c1ccccc1)[C@@H](C)CN(C)C` it is 3.33% [at 54.9 µM] (inactive). Still for that read-out and setting: the figure for `C[N+]1(C)CCCCC1COC(=O)C(O)(c1ccccc1)c1ccccc1` (stereo not given) is -2.24% (inactive). The same measure, in the same setting: the value for `C/C(=C\c1csc(C)n1)[C@@H]1C[C@@H]2O[C@]2(C)CCC[C@H](C)[C@H](O)[C@@H](C)C(=O)C(C)(C)[C@@H](O)CC(=O)O1` was -5.95% (inactive). For `Clc1ccc(C2(Cn3cncn3)OCCO2)c(Cl)c1`, the “activity change, negative = inhibition” value was -4.41% (inactive).

For `CCCC(=O)OC(C(Cl)(Cl)Cl)P(=O)(OC)OC` (stereo not given), the “activity change, negative = inhibition” value was -0.402% (inactive). For the compound `CCN(CC)C(=O)/C(Cl)=C(\C)OP(=O)(OC)OC`, the “activity change, negative = inhibition” value is 0.697% (inactive). Still for that read-out and setting: the figure for `O=C(NC(=O)c1c(F)cccc1F)Nc1ccc(Cl)c(Oc2ncc(C(F)(F)F)cc2Cl)c1` is -7.63% (inactive); for `O=C1CCCCC1CN1CCCCC1` (stereo not given) it is -2.44% (inactive). Regarding `CC(C)(O)C1C2OC(=O)C1C1(O)CC3OC34C(=O)OC2C14C` (stereo not given), the “activity change, negative = inhibition” value was -3.79% (inactive). `O=C(CCl)c1ccc(Oc2ccc(C(=O)CCl)cc2)cc1`: the Potency is 56.2 µM (active). On to `[N-]=[N+]=CC(=O)OCC(N)C(=O)O` (stereo not given), for which the “activity change, negative = inhibition” value is -12.1% (inactive). Consider `Oc1cccc[c]1[Hg][Cl]`, for which the Potency was 44.7 µM (active). For `NCC(O)c1cccc(O)c1` (stereo not given), the “activity change, negative = inhibition” value was -9.56% (inactive).

As for `CN1CCCC(=C(c2cccs2)c2cccs2)C1`, the “activity change, negative = inhibition” value was -4.47% (inactive).

Take `c1cc2c(c(NC3=NCCN3)c1)CCCC2`: the “activity change, negative = inhibition” value is -6.05% (inactive).

On to `CCCCNCC(O)c1ccc(O)cc1` (stereo not given), for which the “activity change, negative = inhibition” value was -4.22% (inactive).

For `CN1[C@@H]2CC[C@H]1CC(OC1c3ccccc3CCc3ccccc31)C2` (stereo not given in full), the “activity change, negative = inhibition” value is -14.8% [at 54.9 µM] (inactive). Still for that read-out and setting: the value for `O=C1CN(O)C(c2ccccc2)=c2cc(Cl)ccc2=N1` was -7.12% (inactive); that for `Cn1sc(Cl)cc1=O` was -0.0824% (inactive); that for `CC(Cc1ccccc1)NC=O` (stereo not given) was -1.85% (inactive). Same read-out and setting: the figure for `CCNC(C)Cc1cccc(C(F)(F)F)c1` (stereo not given) is -3.06% (inactive); for `c1ccc2sc(SNC3CCCCC3)nc2c1` it is -8.37% (inactive). As to `COC([CH2][Hg])CNC(=O)c1ccccc1OCC(=O)O` (stereo not given), the “activity change, negative = inhibition” value is -5.23% (inactive). Same read-out and setting: the figure for `CC(=O)OC1CN2CCC1CC2` (stereo not given) is 2.7% (inactive). Regarding `CNC(C)C(O)c1ccc(O)cc1` (stereo not given), the “activity change, negative = inhibition” value is -5.02% (inactive). For the compound `O=c1[nH]cc(N(CCCl)CCCl)c(=O)[nH]1`, the “activity change, negative = inhibition” value was -1.07% (inactive).
